Out of some 5,400 compounds screened, about 190 (3.5%) showed an effect of 50% or more. The sample holds strong results, similar compounds and a random draw of the others, so the mix is not that of the screen.

The assay concerns Vero-E6. Kind of assay: primary screen, phospholipidosis by LipidTOX staining; higher = more effect of the substance. To be noted: 10 µM. The method, then: To measure drug-induced PLD in Vero-E6 cells, we used the HCS LipidTOX Red Phospholipidosis Detection Reagent (Invitrogen, #H34351), which is non-toxic to cell growth and remains well retained after aldehyde fixation. In this setup, compounds (at 10 μM concentration) and controls (amiodarone: 10 μM concentration; DMSO: 0.1 v/v %) were added to clear-bottom, 384-well plates (PhenoPlate 384-well, black, optically clear flat bottom, tissue-culture treated, Revvity #6057302) using the Echo Liquid Handler (Labcyte).
As to `CC(CN(C)C)CN1c2ccccc2Sc2ccc(C#N)cc21` (centres unmarked), the result_ITMP is 42.4%. The same measure for `CCOc1ccc(-c2nc(-c3cccc4c3CCC4NCCO)no2)cc1OCC` (centres unmarked): 108%; for `O=C(O)COc1ccc(C(=O)c2cccs2)c(Cl)c1Cl`: -7.59%; for `Cc1cc(Nc2cc(CN3CCOCC3)c3nc(C)c(Cc4ccc(Cl)cc4F)n3n2)[nH]n1`: 13%.

Take `Nc1nc2c(c(N3CCNCC3)n1)CCC1=C2[C@@H]2CCCC[C@@H]2O1`: the result_ITMP amounted to 70.7%. For the compound `O=C(O[C@H]1CN2CCC1CC2)N1CCc2ccccc2[C@@H]1c1ccccc1`, the result_ITMP is on record as 59.2%. The same measure for `O=C(O[C@H]1CN2CCC1CC2)N(Cc1cc(F)c(F)c(F)c1)c1cccc(F)c1`: 71.4%. The same measure for `C=CCN(C)CCCCCCOc1ccc(C(=O)c2ccc(Br)cc2)c(F)c1`: 92.9%; for `O=C([O-])c1cc2cc(Cc3cccnc3)ccc2o1`: -0.95%.

With `CCCCN1[C@@H]2CC[C@H]1C[C@@H](OC(c1ccc(F)cc1)c1ccc(F)cc1)C2`, the result_ITMP was determined as 51.4%.

For the compound `CC(C)(C)C(=O)CN1C(=O)[C@H](NC(=O)Nc2cccc(C(=O)O)c2)CN(C2CCCCC2)c2ccccc21`, the result_ITMP was -0.97%. The same measure for `COC1CCN(C(=O)c2cc(Cc3n[nH]c(=O)c4ccccc34)ccc2F)CC1`: 2.83%. The same measure for `CN1CCC(COc2cnc(-c3cccc(Cn4nc(-c5cccc(C#N)c5)ccc4=O)c3)nc2)CC1`: 2.15%. The same measure for `CN(C)CCCN1c2ccccc2CCc2ccccc21`: 23.6%; for `Cc1ccc(Sc2ccccc2N2CCNCC2)c(C)c1`: 57.3%.

As for `C[C@]12CC[C@H](O)C[C@H]1CC[C@@H]1[C@@H]2CC[C@]2(C)[C@@](O)(c3ccoc3)CC[C@]12O`, the result_ITMP is recorded as -7.29%. The same measure for `CCCCCS(=O)(=O)CCCCCCCCCCn1c(-c2ccc(O)cc2)c(C)c2cc(O)ccc21`: -3.27%. On to `CN(C)C(=O)C(CCN1CCC(O)(c2ccc(Cl)cc2)CC1)(c1ccccc1)c1ccccc1`, for which the result_ITMP was 67.2%. The same measure for `O=C(NO)c1ccc(O)c(O)c1`: -2.75%; for `CN(C)CCCn1cc(C2=C(c3c[nH]c4ccccc34)C(=O)NC2=O)c2ccccc21`: -0.11%; for `C[C@]12CCC(=O)C=C1CC[C@@H]1[C@@H]2CC[C@@]2(C)[C@H]1CC[C@]2(C)O`: 0.46%. The same measure for `O=C1[N-]C(=O)C(c2ccccc2)(c2ccccc2)N1`: -1.89%. The same measure for `Cc1cccc(C)c1NC(=O)CN1CCCCCC1`: -0.91%. For the compound `COc1ccccc1N1CCN(CCCCN2C(=O)CCC2=O)CC1`, the result_ITMP is recorded as 6.62%. As for `COc1ccccc1N1CCN(CCCCNC(=O)c2ccc3ccccc3c2)CC1`, the result_ITMP worked out at 34.4%. Take `CN1CCCC(CC2c3ccccc3Sc3ccccc32)C1` (centres unmarked): the result_ITMP was determined as 74.2%. As for `CC1(C)[C@@H]2C[C@H]1[C@@](C)(O)[C@@H](O)C2`, the result_ITMP is recorded as -2.34%. Turning to `C=CC(=O)Nc1cc2c(Nc3ccc(F)c(Cl)c3)ncnc2cc1OCCCN1CCOCC1`, the result_ITMP is reported as 4.03%. Regarding `OC[C@@H](O)[C@@H](O)[C@@H](O)CO`, the result_ITMP was -6.6%. The same measure for `CN1CC[C@@H]2CN3CCc4cccc(c43)[C@@H]2C1`: 5.83%; for `C[C@H]1[C@H](OC(=O)CCC(=O)O)O[C@@H]2O[C@@]3(C)CC[C@H]4[C@H](C)CC[C@@H]1[C@@]24OO3`: 7.77%; for `C[C@H](CCC(=O)[O-])[C@H]1CCC2C3C(=O)CC4CC(=O)CC[C@]4(C)C3CC(=O)[C@@]21C` (some centres unmarked): 4.65%. The same measure for `C[C@]12C=CC(=O)C=C1CCC1C2[C@@H](O)C[C@@]2(C)C1CC[C@]2(O)C(=O)COP(=O)([O-])[O-]` (some centres unmarked): -4.14%. The same measure for `CCCCN(CCCC)CC(O)c1cc(Cl)cc2c1-c1ccc(Cl)cc1/C2=C/c1ccc(Cl)cc1` (centres unmarked): -0.63%; for `CC(C)(C)c1ccc(-c2nc3cccc(N4CCN(Cc5ccc6nccnc6c5)CC4)c3[nH]2)cc1`: 5.05%; for `CC(C)N(C[C@H]1O[C@@H](n2cnc3c(N)ncnc32)[C@H](O)[C@@H]1O)C1CC(CCc2nc3cc(C(C)(C)C)ccc3[nH]2)C1` (some centres unmarked): -3.75%. With `O=C([O-])CN(CCN(CC(=O)[O-])CC(=O)O)CCN(CC(=O)[O-])CC(=O)O`, the result_ITMP was 0.03%. With `C=C[C@H]1C[N@]2CC[C@H]1C[C@@H]2[C@@H](O)c1ccnc2ccc(OC)cc12`, the result_ITMP was 11.5%. As for `CCCCc1nc(Cl)c(C(=O)O)n1Cc1ccc(-c2ccccc2-c2nnn[nH]2)cc1`, the result_ITMP was -4.07%. The same measure for `O=S(=O)([O-])Oc1ccc(C(c2ccc(OS(=O)(=O)[O-])cc2)c2ccccn2)cc1`: -7.14%; for `NC(N)=NCCNS(=O)(=O)c1cccc2cnccc12`: -3.17%; for `CCN(CC)CCOc1ccc(/C(=C(\Cl)c2ccccc2)c2ccccc2)cc1`: 108%. The same measure for `CO/N=C(\C(=O)N[C@@H]1C(=O)N2C(C(=O)[O-])=C(COC(C)=O)CS[C@H]12)c1csc(N)n1`: -7.3%. For the compound `COC(=O)C(c1ccccc1)C1CCCCN1` (centres unmarked), the result_ITMP was 10.3%. The same measure for `O=C([O-])C1=C(CSc2nnnn2CS(=O)(=O)[O-])CS[C@@H]2[C@H](NC(=O)[C@H](O)c3ccccc3)C(=O)N12`: 0.51%; for `CCN(CCCc1ccccc1)CCCc1ccccc1`: 58.9%; for `NS(=O)(=O)NCCNc1nonc1/C(=N\c1ccc(F)c(Br)c1)NO`: -3.83%. The same measure for `O=C(C1CCCCC1)N1CC(=O)N2CCc3ccccc3C2C1` (centres unmarked): -5.83%.

Regarding `O=C(NCCN1CCC2(CC1)C(=O)NCN2c1cccc(F)c1)c1ccc(F)c(F)c1`, the result_ITMP was 60.1%. The same measure for `Cc1ccc(C(=O)Nc2ccc(S(=O)(=O)[O-])c3cc(S(=O)(=O)[O-])cc(S(=O)(=O)[O-])c23)cc1NC(=O)c1cccc(NC(=O)Nc2cccc(C(=O)Nc3cc(C(=O)Nc4ccc(S(=O)(=O)[O-])c5cc(S(=O)(=O)[O-])cc(S(=O)(=O)[O-])c45)ccc3C)c2)c1`: -3.34%. Consider `O=C(NOCCO)c1cc(CN2OCCCC2=O)c(F)c(F)c1Nc1ccc(I)cc1F`, for which the result_ITMP is reported as -1.3%. `Cn1nc(C(C)(C)C)cc1C(=O)N[C@@H](Cc1cccc(Cl)c1)C(=O)NCC#N`: the result_ITMP was -8.49%. The same measure for `Cc1cc(/C=C2\SC(=O)N(c3ccccc3)C2=O)c(C)n1-c1cccnc1`: -6.01%. The same measure for `O=C(CCCN1CCC2(CC1)C(=O)N(Cc1cccc(F)c1)CN2c1ccccc1)c1ccc(F)cc1`: 89%; for `CC(=O)O[C@@]12CO[C@@H]1C[C@H](O)[C@@]1(C)C(=O)[C@H](O)C3=C(C)[C@@H](O)C[C@@](O)([C@@H](OC(=O)c4ccccc4)[C@H]21)C3(C)C`: -5.35%; for `CN(C)CCCN1c2ccccc2Sc2ccccc21`: 37.7%.

In the case of `CCc1oc2ccccc2c1C(=O)c1cc(Br)c(O)c(Br)c1`, the result_ITMP is given as 0.74%. The same measure for `CCC(=O)Nc1cccc(Oc2nc(Nc3ccc(N4CCN(C)CC4)cc3OC)ncc2Cl)c1`: -5.58%.

For the compound `O=C(NC1CCN(CCc2c[nH]c3ccccc23)CC1)c1ccccc1`, the result_ITMP is reported as 6.62%. The same measure for `Cc1c(-c2ccc(O)cc2)n(Cc2ccc(OCCN3CCCCCC3)cc2)c2ccc(O)cc12`: 57.2%. The same measure for `CCOC(=O)[C@H](C)C[C@@H](Cc1ccc(-c2ccccc2)cc1)NC(=O)CCC(=O)[O-]`: 0.47%. With `Nc1nc(=O)c2c(CCc3ccc(C(=O)N[C@@H](CCC(=O)[O-])C(=O)[O-])cc3)c[nH]c2[nH]1`, the result_ITMP turned out to be -3.84%. The same measure for `Cc1noc(-c2ccc(-c3ccc(CC(=O)[O-])cc3)cc2)c1NC(=O)O[C@H](C)c1ccccc1`: -0.34%; for `OCCN1CCN(CCCN2c3ccccc3Sc3ccc(Cl)cc32)CC1`: 84.7%. Consider `Nc1nnc2[nH]c3ccccc3nc1-2`, for which the result_ITMP is recorded as -7.77%.

Take `Cc1ncc(COP(=O)([O-])O)c(CN(CCN(CC(=O)[O-])Cc2c(COP(=O)(O)O)cnc(C)c2[O-])CC(=O)[O-])c1[O-].[Mn+2]`: the result_ITMP is reported as -10.5%. The same measure for `CN(C)CCCO[C@@H]1[C@H]2OC(C)(C)O[C@H]2O[C@@H]1[C@H](O)CO`: -8.5%; for `CO[C@@H]1[C@H](OC(=O)NC(=O)CCl)CC[C@]2(CO2)[C@H]1[C@@]1(C)O[C@@H]1CC=C(C)C`: 16.1%. The same measure for `CCN(CC)CCOC(=O)C1(c2ccccc2)CCCC1`: 2.32%; for `CN1CCN(C(=O)CN[C@@H]2C[C@H]2c2ccc(OCc3ccccc3)cc2)CC1`: 87.7%; for `O=c1[n-]c(=O)n(Cl)c(=O)n1Cl`: -11.2%.

For the compound `COc1cc(N2CCC(N3CCN(C)CC3)CC2)ccc1Nc1ncc(Cl)c(Nc2ccccc2S(=O)(=O)C(C)C)n1`, the result_ITMP is -2.93%. The same measure for `Cc1ccccc1C(c1ccccc1C)N1C2CCC1CC(O)(c1ccccc1)C2` (centres unmarked): -2.82%; for `Cc1onc(-c2ccccc2)c1C(=O)NC1C(=O)N2[C@@H]1SC(C)(C)[C@@H]2C(=O)[O-]` (some centres unmarked): -4.06%; for `CN1CCC(CNc2ccc3ncc(-c4cccc(OC(F)(F)F)c4)n3n2)CC1`: 62.4%.

As to `OC(CN1CCNCC1)Cn1c2ccc(Br)cc2c2cc(Br)ccc21` (centres unmarked), the result_ITMP was determined as 123%. The same measure for `CCCCCC(O)CCCC(=O)[O-]` (centres unmarked): -2.69%; for `NCCCCCC(O)(P(=O)([O-])O)P(=O)(O)O`: -0.14%; for `CN1CCN(C(c2ccccc2)c2ccc(Cl)cc2)CC1` (centres unmarked): 44.4%. The same measure for `Clc1ccc2c(N3CCN(CCCN4CCN(c5ccnc6cc(Cl)ccc56)CC4)CC3)ccnc2c1`: 6.97%. The same measure for `O=C(N[C@H]1CN2CCC1CC2)c1cnc2ccsc2c1O`: -2.55%. `C[C@]12C=CC(=O)C=C1CC[C@@H]1[C@@H]2CC[C@]2(C)OC(=O)CC[C@@H]12`: the result_ITMP is reported as -2.34%.

For `Cc1cc(CN2CCN(c3c(Br)cnc4[nH]c(-c5ccc(N6CCN(C)CC6)cc5)nc34)CC2)no1`, the result_ITMP is recorded as -0.42%.

For the compound `CC(=O)O.CC(=O)O.N.NC1CCCCC1.[Cl][Pt][Cl]`, the result_ITMP stood at -1.8%. The same measure for `O[C@H]1[C@H]2[C@H](O)CCCN2C[C@H]1O`: 0.57%; for `CN1CCN(c2ccc(Nc3ncc4cc(C#N)c(=O)n(C5CCCC5)c4n3)cc2)CC1`: -0.88%; for `NC[C@@](O)(c1ccc(Cl)cc1)c1ccc(-c2cn[nH]c2)cc1`: 63.1%.

For `CN1CCN(C2=Nc3ccccc3Sc3ccc(Cl)cc32)CC1`, the result_ITMP is recorded as 26.7%.

As for `CCOc1ccc(/N=C(/C)Nc2ccc(OCC)cc2)cc1`, the result_ITMP is 3.29%.

The record behind these values is paper PMC13083723 (Patterns, 2026).
